NIH3T3 tox: Cytotoxic Profiling in NIH 3T3 Cell Line of Diverse Libraries Using Quantitative High-Throughput Screening; NIH 3T3 viability, CellTiter-Glo ATP luminescence, 48-72 h; Potency, µM (series often up to 96.7 µM), for the others: top-dose activity change, negative = cytotoxicity, actives largely listed as inhibitors; 94,000 compounds, 4.3% hits; AID 1345082, 2018; note: nearly all actives have a fitted effect of over 55% in size
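NIH 3T3 cells at 400 cells/well received 23 nL of compound by pintool and were incubated 48 or 72 h at 37 °C. Viability was read as ATP-coupled CellTiter-Glo luminescence.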
FLuc inh: Firefly luciferase inhibition profiling of diverse chemical library using quantitative high-throughput screening; Potency, µM (highest dose often 115 µM), actives largely listed as inhibitors; AID 1347043, 2019; Luciferin 4-monooxygenase (Photinus pyralis), P08659; purified P. pyralis luciferase, luminescence, biochemical; 76,000 compounds, 2.5% hits; note: nearly all actives have a fitted effect of over 65% in size
Target sequence (P08659 whole entry, looked up): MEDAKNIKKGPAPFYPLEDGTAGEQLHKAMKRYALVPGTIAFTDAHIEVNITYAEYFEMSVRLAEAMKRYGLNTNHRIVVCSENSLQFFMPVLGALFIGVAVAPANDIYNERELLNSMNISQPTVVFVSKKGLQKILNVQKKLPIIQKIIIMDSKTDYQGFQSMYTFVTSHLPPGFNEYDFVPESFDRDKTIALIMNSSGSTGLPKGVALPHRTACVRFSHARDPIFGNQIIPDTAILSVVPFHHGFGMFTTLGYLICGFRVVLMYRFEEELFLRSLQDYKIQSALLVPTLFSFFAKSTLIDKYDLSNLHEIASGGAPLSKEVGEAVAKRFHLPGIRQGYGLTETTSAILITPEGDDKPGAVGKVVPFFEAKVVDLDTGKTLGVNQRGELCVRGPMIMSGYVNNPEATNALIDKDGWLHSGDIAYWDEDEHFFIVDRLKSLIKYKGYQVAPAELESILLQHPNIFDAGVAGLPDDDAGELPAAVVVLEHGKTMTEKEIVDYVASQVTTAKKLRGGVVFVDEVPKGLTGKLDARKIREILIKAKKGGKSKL
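Luminescence read by CCD imager after adding enzyme (10nM final) to wells holding compound, titrated in qHTS. Substrates 10uM each D-luciferin and ATP; buffer 50mM Tris acetate pH 7.5, 10mM Mg acetate, Tween-20, BSA.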
hNpr1 antagonist: Natriuretic polypeptide receptor (hNpr1) antagonism - Primary qHTS; Atrial natriuretic peptide receptor 1 (Homo sapiens), P16066; HEK293 hNpr1 GloSensor cGMP, ANP-stimulated luminescence; Potency, µM (doses to about 46.3 µM), for inactives: top-dose activity change, negative = inhibition, most hits filed as inhibitors; 76,000 compounds, 1.6% hits; AID 1347048, 2019; calls by dose curve; note: nearly all actives have a fitted effect of over 60% in size
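Compound pre-incubated 30 min at room temperature on GloSensor-loaded HEK293 cells stably carrying hNpr1 and the pGS-40F cGMP biosensor. Stimulation uses hNppA at 0.1 nM final; luminescence is taken at baseline and 20 min post-agonist.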
HEK cytotox: Cytotoxic Profiling in HEK 293 Cell Line of Diverse Libraries Using Quantitative High-Throughput Screening; HEK 293 viability, ATP luminescence (CellTiter-Glo), 48-72 h; 94,000 compounds, 6.6% hits; Potency, µM (top dose mostly 115 µM), without a hit: at the highest dose activity change, negative = cytotoxicity, most hits filed as inhibitors; note: nearly all actives have a fitted effect of over 60% in size
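Read-out: CellTiter-Glo ATP luminescence. Cells: HEK 293, 250 cells/well. Exposure: 48 or 72 hr, 37 degree Celsius.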
Active calls of the source: *; i = inactive; ? = inconclusive; . = no result given; [ ] = another dose, or the depositor's remark. An excerpt weighted towards active compounds, which were near 11% of everything screened. Unless noted, calls come from the whole dose curve; as a rule, active = well fitted curve in the direction sought with a large enough effect; inconclusive = small, poorly fitted or top-dose-only effect, or another doubt; inactive = no such curve, though single readings can be large; an effect the other way counts as inactive or inconclusive. % is set by controls: 0 for no effect and ±100 for the full control effect; potency is the fitted concentration of half-maximal effect.

SMILES	NIH3T3 tox	FLuc inh	hNpr1 antagonist	HEK cytotox
Cc1nnc(CN2CCOc3c(O)cc(-c4ccccc4C)cc3C2)s1	?	i	-1%	?
CC(NC(=O)c1cc(-c2ccncc2)cn1C)c1ccc(F)cc1 (stereo not drawn)	-24%	i	-10%	79µM*
COCCCNC(=O)C1CCCN(c2nccc(Nc3ccccc3OC)n2)C1 (stereo not drawn)	-37%	.	.	-15%
COc1ccc(CNC(=O)c2ccc(-c3ccc(N4CCSCC4)nc3)cc2)cc1	i	i	-1%	-7%
O=C1CCN(C(=O)C2CCN(Cc3c[nH]c4ccccc34)CC2)CCCCCCN1	-13%	i	-1%	i
Cc1ccc(-c2cccc(CN3CCCC(NC(=O)Cc4ccccn4)C3)c2)cc1Cl (stereo not drawn)	25µM*	.	.	-20%
CNC(=O)[C@H]1C[C@]2(CCCCN(CCO)C2=O)N(C(=O)Cc2cccs2)[C@H]1c1ccco1	?	.	.	35µM*
O=C(c1ccco1)N1CCN(C(=O)C2CCc3ncc(-c4ccc(F)cc4)n3C2)CC1 (stereo not drawn)	?	i	?	?
CCN(CC)C(=O)CCc1c(C)nn(-c2ccc(F)cc2)c1Oc1ccccc1F	?	i	-25%	?
COc1ccccc1-c1cccc(CN2CCCC(C(=O)NCc3ccc4c(c3)OCO4)C2)c1 (stereo not drawn)	?	.	.	35µM*
O=C(NCc1ccc(F)cc1)c1ccc2nnc(-c3cc(C(F)(F)F)cc(C(F)(F)F)c3)n2c1	35µM*	.	.	?
COc1ccc(F)cc1-c1ccc(CN2CCC(N[S+](=O)([O-])c3cccs3)C2)cc1 (stereo not drawn)	?	.	.	40µM*
COc1ccc(-c2cc(N3CCCN(C(=O)C4CCCC4)CC3)n[nH]2)cc1	-18%	?	0%	?
O=C(c1ccc(F)c(F)c1)N1CCN(c2cc(-c3cccs3)[nH]n2)CC1	?	i	0%	?
COCCN1CCCN(C(=O)c2cccc(Cl)c2)c2ccccc21	?	i	-5%	45µM*
O=C1CCN(Cc2cccnc2)CCCC(C(=O)NCc2cc(F)cc(F)c2)CCN1 (stereo not drawn)	-13%	i	-3%	-25%
O=C([C@@H]1CCCN1c1nccc(Nc2ccccc2Cl)n1)N1CCN(Cc2ccccc2)CC1	45µM*	.	.	?
Cc1nn(-c2ccccc2)c2c1C(C(C)C)N(C1CCN(C(=O)c3ccc(C(F)(F)F)cc3)C1)C2=O (stereo not drawn)	16µM*	.	.	?
O=C(c1ccncc1)N1CCCC(CCc2ccc(F)cc2)C1 (stereo not drawn)	?	i	?	40µM*
C=CCNC(=O)CCc1c(C)nn(-c2ccc(F)cc2)c1Oc1ccc(F)cc1F	?	i	-14%	35µM*
O=C(CCl)N1CCC2(CC1)CC(c1cccc(C(F)(F)F)c1)=NO2	?	.	.	79µM*
COc1ccc(C(=O)N2CCc3nc(C(C)C)nc(-c4ccc(O)cc4)c3CC2)cc1	-25%	.	.	-28%
COc1ccc(F)cc1-c1ccc(CN2CCCCC2C(=O)NCC(F)F)cc1 (stereo not drawn)	?	.	.	35µM*
O=C(NCc1cccs1)C1CCCN(Cc2cccc(-c3ccc(F)cc3F)c2)C1 (stereo not drawn)	?	.	.	45µM*
CC(C)n1cc2cc(C(=O)NCc3ccccn3)sc2c1	-22%	i	-4%	?
SMILES	NIH3T3 tox	FLuc inh	hNpr1 antagonist	HEK cytotox
Cc1ccc(C)c(NC(=O)CN2C(=O)NC(c3ccc(Cl)cc3)C3=C2COC3=O)c1 (stereo not drawn)	?	i	-9%	?
COc1ccccc1-c1[nH]nc2ncc(C(=O)N3CCC(c4ccccc4)CC3)nc12	?	i	?	?
Cc1ccc(OCc2nc(C3CCCCN3C(=O)NCc3ccc(F)cc3)no2)cc1 (stereo not drawn)	?	i	5%	?
C#CCNC(=O)C1CCCN1Cc1cccc(-c2ccc(C)c(Cl)c2)c1 (stereo not drawn)	40µM*	.	.	40µM*
COc1ccccc1NC(=O)Cn1c(-c2cccc(Cl)c2)nc(C)c(CCO)c1=O	-25%	i	-3%	?
Cc1ccccc1CNC(=O)C1(c2ccc(NS(C)(=O)=O)cc2)CCCCC1	28µM*	i	-1%	-29%
O=C1CC(c2ccccc2)N(C(=O)CNC(=O)c2ccsc2)CCCCCN1 (stereo not drawn)	i	i	0%	i
C#CCNC(=O)[C@@H]1Cc2c[nH]c3cccc(c23)[C@H](CC(C)C)N1	100µM*	i	-3%[70.6 µM]	71µM*
CN(C)CCCOCC1(C)COc2ccc(C(=O)Nc3cccc(Cl)c3)cc2N1 (stereo not drawn)	?	i	-7%[70.6 µM]	35µM*
COCc1noc([C@@H]2CN(S(=O)(=O)c3c(C)noc3C)C[C@H]2C(N)=O)n1	4%	i	4%	-8%
CN1C[C@H](NCC2CC2)CCC[C@@H](C(=O)N(C)Cc2cccnc2)CC1=O	i	i	0%[70.6 µM]	i
COc1ccc(Nc2ccnc(N3CCC(C(=O)NCc4ccccc4OC)CC3)n2)cc1	32µM*	.	.	28µM*
CN1C(=O)c2cncnc2OCC1CNC(=O)Cc1cccs1 (stereo not drawn)	-2%[138 µM]	i	5%[70.6 µM]	?
COCCCNC(=O)c1cc(-c2cc(Cl)cc(Cl)c2)c2nncn2n1	?	.	.	-15%
COc1ccccc1CC(=O)NCCn1ccn2nc(-c3ccc(C)c(C)c3)cc2c1=O	-23%	i	-5%	-6%
CC1(c2ccccc2)N(Cc2ccc(O)cc2)C(=O)OC12CCN(C(=O)c1cnccn1)CC2 (stereo not drawn)	32µM*	i	-8%	-5%
O=C(NCc1ccc(Cl)cc1)c1cc(-c2ccc(Cl)cc2Cl)c2nncn2n1	35µM*	.	.	?
O=C(N[C@H]1CCN2C(=O)c3cc(-c4ccc(Cl)cc4)ccc3NC(=O)[C@H]12)c1cccs1	?	11µM*	-15%	?
Cc1cc(NC(=O)c2ccc3c(c2)N(C)C2CCCCN2C3=O)ccc1Br (stereo not drawn)	-25%	?	-17%	?
CC(=O)NC(CO)C(=O)N1CCC(O)(c2ccc(C)cn2)CC1 (stereo not drawn)	-16%	i	11%	-27%
COCCCNC(=O)C1CCCN1Cc1cccc(-c2ccc(C)c(Cl)c2)c1 (stereo not drawn)	40µM*	.	.	?
COc1ccc(Nc2ccnc(N3CC4CCC(C3)N4CC(F)(F)F)n2)cc1	40µM*	.	.	32µM*
COc1ccc(F)cc1-c1cccc(C(=O)NCCNC(=O)Nc2ccccc2F)c1	?	.	.	20µM*

From PubChem
